Screening data: PubChem, The Scripps Research Institute Molecular Screening Center
A selection: hits, their analogues and other compounds. The true share with any hit is near 1.8%.
PME-1 primary: blocks human protein phosphatase methylesterase 1 | recombinant PME-1, FP-Rh probe fluorescence polarization | inhibition, % at 5.9 µM | 320,000 tested, 0.53% active | AID 2130;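 active means inhibition above the campaign mean of all compounds plus 3 SD, cut at about 26% in these data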;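 further: competitive labeling of PME-1 active site by serine hydrolase directed probe; inhibitors block probe labeling so polarization falls and inhibition rises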
Target sequence (Q9Y570 whole entry, looked up): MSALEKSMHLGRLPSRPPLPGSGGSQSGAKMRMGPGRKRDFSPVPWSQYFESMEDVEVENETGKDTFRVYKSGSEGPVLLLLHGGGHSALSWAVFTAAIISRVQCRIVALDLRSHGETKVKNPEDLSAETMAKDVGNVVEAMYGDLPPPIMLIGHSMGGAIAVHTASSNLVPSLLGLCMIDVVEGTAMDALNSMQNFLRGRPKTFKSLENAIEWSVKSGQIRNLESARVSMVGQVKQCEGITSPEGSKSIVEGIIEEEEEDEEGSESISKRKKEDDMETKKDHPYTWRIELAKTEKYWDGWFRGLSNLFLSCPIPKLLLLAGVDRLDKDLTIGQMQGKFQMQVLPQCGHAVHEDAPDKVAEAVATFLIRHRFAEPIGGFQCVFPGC
LYPLA1 inh: blocks human lysophospholipase 1, a PME1 counter-screen; recombinant LYPLA1, FP-Rh probe fluorescence polarization; inhibition, % at 5.9 µM; 320,000 tested, 0.16% active; AID 2174;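 active means inhibition above the mean of all tested compounds plus 3 SD, set per campaign, cut at about 14% in these data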;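 further: inhibitors block serine hydrolase probe labeling of LYPLA1 so polarization falls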
Target sequence (O75608 whole entry, looked up): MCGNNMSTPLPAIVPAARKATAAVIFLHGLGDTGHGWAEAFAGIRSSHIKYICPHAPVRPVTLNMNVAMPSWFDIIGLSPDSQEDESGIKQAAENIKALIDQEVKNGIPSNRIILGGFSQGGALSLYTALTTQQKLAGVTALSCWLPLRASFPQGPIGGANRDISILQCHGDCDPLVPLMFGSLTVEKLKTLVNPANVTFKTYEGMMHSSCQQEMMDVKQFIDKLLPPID
GSTO1 inh: counter-screen for RBBP9 inhibitors: inhibitors of human GSTO1. P78417. recombinant GSTO1, activity-based probe fluorescence polarization. inhibition, % at 5.96 µM. 300,000 tested, 1.1% active. AID 1974;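 active means inhibition above the campaign mean inhibition plus 3 SD, cut at about 35% in these data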
PAD4 FP inh: inhibitors of human PAD4. Q9UM07. recombinant PAD4, RCA probe fluorescence polarization. inhibition, % at 6.36 µM. 330,000 tested, 0.41% active;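 active means percent inhibition above a cutoff equal to the mean of all tested compounds plus 3 SD, cut at about 15% in these data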
Fam108B inh: blocks mouse Fam108B hydrolase in RBBP9 counter-screen. recombinant Fam108B, FP-Rh probe fluorescence polarization. inhibition, % at 9.51 µM. 300,000 tested, 0.33% active;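 active means inhibition above the screen mean inhibition plus 3 SD, computed separately per campaign, cut at about 18% in these data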;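 further: inhibitors lower polarization as less probe binds the enzyme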
LYPLA2 inh: LYPLA2 (human) inhibition in PME1 counter-screen | O95372 | recombinant LYPLA2, FP-Rh probe fluorescence polarization | inhibition, % at 5.9 µM | 320,000 tested, 0.38% active | AID 2177;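 active means inhibition above the screen-wide mean plus 3 SD, limit set per campaign, cut at about 26% in these data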
GSTO1 confirm: GSTO1 (human) inhibition, confirmation; AID 2176; 2,400 tested, 54% active; shares compounds with GSTO1 inh; inhibition, % at 5.96 µM; recombinant GSTO1, probe fluorescence polarization;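 active means inhibition above the primary screen's cutoff, its mean inhibition plus 3 SD, cut at about 35% in these data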;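 further: loss of polarization as inhibitors block binding of rhodamine sulfonate ester activity probe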
GSTO1 ABPP inh: blocks recombinant human glutathione S-transferase omega 1. recombinant GSTO1, gel ABPP SE-Rh probe fluorescence. shares compounds with GSTO1 inh. 130 tested, 30% active. AID 463110. inhibition, % at 1 µM;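 active means inhibition of the enzyme GSTO1 above about 75%, limit read from the data; inactive means inhibition below that limit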
LYPLA1 confirm: LYPLA1 (human) inhibition, confirmation counter-screen. shares compounds with LYPLA1 inh. 480 tested, 69% active. inhibition, % at 5.9 µM. AID 2233. recombinant LYPLA1, FP-Rh probe fluorescence polarization;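 active means mean inhibition across replicates above the hit cutoff set in the primary screen, cut at about 15% in these data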;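 further: loss of FP-Rh probe labeling of LYPLA1 seen as lower polarization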
PAD4 confirm: PAD4 (human) inhibition, confirmed | inhibition, % at 6.36 µM | 1,200 tested, 28% active | recombinant PAD4, RCA probe fluorescence polarization | shares compounds with PAD4 FP inh;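 active means mean inhibition across replicates above the hit cutoff set by the earlier primary screen, cut at about 15% in these data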;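 further: inhibitors block active-site labeling by the probe so polarization falls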
A number is an active result; i = inactive; nt = not tested or not shown.

SMILES | PME-1 primary | LYPLA1 inh | GSTO1 inh | PAD4 FP inh | Fam108B inh | LYPLA2 inh | GSTO1 confirm | PAD4 confirm | others
COc1ccc(C2C(C#N)=C(N)Oc3c2c(-c2ccccc2)nn3-c2ccccc2)c(OC)c1OC (stereo not given) | i | i | 47.2 | 25.1 | i | i | i | i
COc1cc(/C=C2/C(=O)N(c3ccc([N+](=O)[O-])cc3)N=C2N2CCOCC2)ccc1O | i | i | 89.4 | 70.0 | i | i | i | i
CCC(NC(=O)Nc1ccc(O)cc1)(C(F)(F)F)C(F)(F)F | i | i | 57.3 | 46.2 | i | i | i | i
O=C(O)/C=C\C(=O)Nc1ccc(N2CCN(c3ccc(F)cc3)CC2)cc1 | i | i | 58 | 24 | i | i | i | i
Cc1ccc(CN(C)C(=O)CCc2nc3sc4c(c3c(=O)[nH]2)CCCC4)o1 | i | i | i | i | i | i | nt | nt
O=c1cc(-c2ccc(F)cc2)[nH][nH]1 | i | i | 41.2 | 59.5 | i | i | i | i
Cc1ccc(S(=O)(=O)N(CC(=O)N(C)C)c2cccc([N+](=O)[O-])c2)cc1 | i | i | i | i | i | i | nt | nt
COc1ccc(CC(=O)OCc2csc(CC(=O)Nc3ccc(C)cc3)n2)cc1 | nt | nt | nt | i | nt | nt | nt | nt
Cc1nn(-c2ccccc2)c2[nH]c(=O)c(CNc3ccc(N4CCOCC4)cc3)cc12 | i | i | 39 | 20 | i | i | i | i
O=C(Cc1ccccc1)N/N=C/c1cc(Br)cc(Br)c1O | i | i | i | i | i | i | nt | nt
CCn1c(-c2ccccc2)c(C(=O)CCl)c2ccccc21 | i | i | 60.5 | 21.0 | i | i | 76.0 | 41.6
COc1ccc(C(c2c(C)[nH]n(-c3ccccc3)c2=O)c2c(C)[nH]n(-c3ccccc3)c2=O)cc1OC | i | i | 69.3 | 68.9 | i | i | i | i
CNCCCOc1cccc(Oc2ccccc2)c1 | i | i | i | i | i | i | nt | nt
Cc1ccc(S(=O)(=O)N(C)c2ccc(OC(=O)c3cccs3)cc2)cc1 | nt | nt | nt | i | nt | nt | nt | nt
CN1CCc2cc3c(c4c2[C@H]1[C@H](O)c1ccccc1-4)OCO3 | i | i | 69 | 37 | i | i | i | 34
O=C(C[n+]1ccc2ccccc2c1)c1cccc2ccccc12 | i | i | i | i | i | i | nt | nt
CNC1=C(N(C(C)=O)c2ccc(Br)cc2)C(=O)c2ccccc2C1=O | i | i | 72.6 | 46.7 | i | i | 63.3 | 16.1
CCN(CC)c1ccc(/C=C2/C(=O)N(c3ccc([N+](=O)[O-])cc3)N=C2N2CCOCC2)cc1 | i | i | i | i | i | i | nt | nt
Nc1nc(N)nc(-c2cc(F)ccc2O)n1 | i | i | nt | i | nt | i | nt | nt
CC1(C)C=C2C(=NN(c3ccccc3)C(N)=C2C#N)CO1 | i | i | 74 | 22 | i | i | 88 | 56
CC(=O)Nc1ccc(S(=O)(=O)N2CCC(N3CCCCCC3)CC2)cc1 | i | i | i | i | i | i | nt | nt
COc1ccccc1NC1=C(N2CCCCC2)C(=O)c2ccccc2C1=O | i | i | 73 | 38 | i | i | 54 | i
NC(=O)c1ccc(N=Cc2ccc([N+](=O)[O-])s2)cc1 | i | i | i | i | i | i | nt | nt
O=C1C(Nc2ccccc2)=C(N2CCCCC2)C(=O)c2ccccc21 | i | i | 62 | 15 | i | i | 56 | i
Cc1ccc(NC(=O)Cc2ccc3c(c2)OCCO3)cc1S(=O)(=O)N1CCCCC1 | i | i | i | i | i | i | nt | nt
SMILES | PME-1 primary | LYPLA1 inh | GSTO1 inh | PAD4 FP inh | Fam108B inh | LYPLA2 inh | GSTO1 confirm | PAD4 confirm | others
CCN(CC)S(=O)(=O)c1ccc(C)c(NS(=O)(=O)c2cc(/C=C/C(=O)O)cc(OC)c2OC)c1 | i | i | 39.0 | 52.6 | i | i | i | i
O=C(NCC(c1ccco1)N1CCCCC1)c1cccnc1 (stereo not given) | i | i | nt | i | nt | i | nt | nt
OCCC1CN(Cc2cccn2-c2ccccn2)CCN1C1CCCCC1 (stereo not given) | i | i | i | i | i | i | nt | nt
Nc1sc(-c2ccccc2)c(Cc2ccccc2)c1C(=O)O | i | i | i | i | i | i | nt | nt
COc1ccccc1-c1csc(-n2ncc(C#N)c2N)n1 | i | 22 | i | i | i | i | nt | nt | LYPLA1 confirm=40
COc1cc(OC)c2c(c1)OC(c1ccc(OC)c(OC)c1)C(O)C2=O (stereo not given) | i | i | i | i | i | i | nt | nt
N#Cc1c(NC(=O)CN2CCN(C(=O)c3ccco3)CC2)sc2c1CCCCC2 | i | 51 | i | i | i | i | nt | nt | LYPLA1 confirm=56
COc1cc(NC(C)CCCN)c2ncccc2c1 (stereo not given) | i | i | 47 | 35 | i | i | i | i
NC(=O)C1CC12c1ccccc1-c1ccccc12 (stereo not given) | i | i | i | i | i | i | nt | nt
O=[N+]([O-])c1cc([N+](=O)[O-])c2nonc2c1Nc1ccc(O)cc1 | i | i | 64.9 | 55.1 | i | i | 53.5 | i
CN(C)c1ccc(N=Cc2cccn2C)cc1 | i | i | 83 | 25 | i | i | i | i
CC(=O)Nc1ccc(-c2nc3cc(Cl)ccc3o2)cc1 | i | i | i | i | i | i | nt | nt
COc1ccc2nc3ccccc3nc2c1N | i | i | 59.8 | 24.7 | i | i | i | i
CN(C)S(=O)(=O)c1ccc(C(=O)N2CC(=O)Nc3ccc(F)cc3C2c2ccc(F)cc2)cc1 (stereo not given) | i | i | i | i | i | i | nt | nt
O=C1C(N2CCOCC2)=C(n2nnc3ccccc32)C(=O)c2ccccc21 | i | i | 76.5 | 22.8 | i | i | 83.6 | 15.3
O=C(CCl)N(c1ccc(Cl)cc1)c1c[nH]c2ccccc12 | i | i | 71.6 | 16.6 | i | i | 82.2 | 33.8 | GSTO1 ABPP inh=i
CCOC(=O)C1CCCN(C(=O)c2ccccc2NS(=O)(=O)c2ccc(F)cc2)C1 (stereo not given) | nt | nt | nt | i | nt | nt | nt | nt
CC(C)(C)NC(=O)Cn1nnc(-c2ccc(Cl)cc2)n1 | i | i | i | i | i | i | nt | nt
Cc1ccc(NC(=O)c2cc(C)nc3ccccc23)cc1 | i | i | i | i | i | i | nt | nt
